Results from ChEMBL document CHEMBL3433997, “St. Jude Leishmania screening dataset” (2016).
“And” between values parts separate entries of the source, which are not always exact repeats. Identical values can stand only once.

What was measured:
Format in all cases: functional
[1] = target: Solute carrier family 2, facilitated glucose transporter member 1 (Homo sapiens) (UniProt P11166); test: ST_JUDE_LEISH: Cytotoxicity at 2uM final concentration against transgenic Leishmania Mexicana promastigotes LmGLUT1 that are glucose transport deficient and complemented with the human glucose transporter GLUT1. Activity is measured by DNA content using SYBR green in vitro
Solute carrier family 2, facilitated glucose transporter member 1 (Homo sapiens), sequence (P11166 whole entry): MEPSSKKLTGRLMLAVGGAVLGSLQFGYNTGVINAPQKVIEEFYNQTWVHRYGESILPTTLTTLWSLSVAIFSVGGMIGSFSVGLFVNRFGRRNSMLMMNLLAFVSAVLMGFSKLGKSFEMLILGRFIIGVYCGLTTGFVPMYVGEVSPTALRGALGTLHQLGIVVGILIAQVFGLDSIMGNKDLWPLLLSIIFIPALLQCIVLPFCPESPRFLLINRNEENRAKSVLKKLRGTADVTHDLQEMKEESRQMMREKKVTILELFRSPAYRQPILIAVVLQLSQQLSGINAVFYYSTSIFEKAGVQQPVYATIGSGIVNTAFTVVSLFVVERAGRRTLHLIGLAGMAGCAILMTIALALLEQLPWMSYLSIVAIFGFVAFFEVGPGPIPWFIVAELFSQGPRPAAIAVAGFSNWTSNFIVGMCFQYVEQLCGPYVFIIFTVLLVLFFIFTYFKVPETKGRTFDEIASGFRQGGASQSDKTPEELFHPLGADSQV

[2] = target: Hexose transporter 1 (Plasmodium falciparum) (UniProt O97467); test: ST_JUDE_LEISH: Cytotoxicity at 2uM final concentration against transgenic Leishmania Mexicana promastigotes LmPfHT that are glucose transport deficient and complemented with the Plasmodium falciparum hexose transporter. Activity is measured by DNA content using SYBR green in vitro
[3] = target: Glucose transporter (Leishmania mexicana) (UniProt O61059); test: ST_JUDE_LEISH: Cytotoxicity at 2uM final concentration against transgenic Leishmania Mexicana promastigotes LmGT2 that are glucose transport deficient and complemented with the L. Mexicana glucose transporter 2. Activity is measured by DNA content using SYBR green in vitro

Row | SMILES | inhibition [1] | inhibition [2] | inhibition [3]
1 | O=C(/C=C/c1cccc(Cl)c1)NC1CCC(CN2CCC(c3c[nH]c4ccccc34)CC2)CC1 (stereo not given) | 2.39% and 2.9% | 2.82% and 1.43% | -0.58% and 2.44%
2 | N#Cc1ccc(N(CCCO)Cc2ccccc2C(F)(F)F)cc1C(F)(F)F | -1.34% | -1.78% | -0.99%
3 | O=C(NC1CCC(CN2CCC(c3c[nH]c4ccccc34)CC2)CC1)c1csc(-c2ccc(C(F)(F)F)cc2Cl)n1 (stereo not given) | 10.1% | 9.77% | 10.2%
4 | CN1CC(c2ccc(Cl)c(Cl)c2)OC1=N (stereo not given) | -0.53% | 0.23% | -0.89%
5 | N#Cc1ccc(N(CC(=O)NCCc2ccc(F)cc2)CC2CC2)c2ccccc12 | -0.35% | -0.59% | 1.47%
6 | COc1ccc(CN(C2CC2)C(C)C(=O)c2[nH]c(C)c(C(C)=O)c2C)cc1 (stereo not given) | -1.09% | 1.96% | -1.15%
7 | CC[C@H]1CN2CC[C@H]1C[C@@H]2[C@H](O)c1ccnc2ccc(O)cc12 | -0.84% | -0.85% | 0.24%
8 | CCCCCc1cc(O)c2c(c1)OC(C)(C)CC2C1=CCN(Cc2cnc3ccccc3c2)CC1 (stereo not given) | 1.53% | 1.25% | 0.64%
9 | Cn1c(C2CC3CCC(C2)N3CC2CCC(NC(=O)/C=C/c3ccc(Cl)c(Cl)c3)CC2)nc2ccccc21 (stereo not given) | 4.11% | 3.19% | 2.69%
10 | O=C1COc2ccccc2N1CCN1CCC(NCc2ccc(-c3cccs3)cc2)CC1 | 8.28% | 7.16% | 3.03%
11 | CCc1ccc(CN2CCC(CN(C(=O)c3ccccc3)c3ccc(Cl)cc3)CC2)cc1 | 8.24% | 5.97% | 5.04%
12 | Cc1[nH]c2cc(Cl)ccc2c1C1=CCN(CCCCC2(C)C(=O)Nc3ccccc32)CC1 (stereo not given) | 2.01% | 0.91% | 1.15%
13 | CCCCCCC(C)c1cc(O)c2c(c1)OC(C)(C)c1ccncc1-2 (stereo not given) | 1.12% | 0.89% | -1.19%
14 | CC(=O)Nc1ccc(CN2CCC(N(C)c3ccc(NC(=O)c4cccc(C)c4)cc3)CC2)cc1 | 8.7% | 10.9% | 9.57%
15 | O=C(/C=C/c1ccc(Cl)c(Cl)c1)NCCC1CCC(N2CCC(c3c[nH]c4ccccc34)CC2)CC1 (stereo not given) | 6.03% | 7.76% | 4.25%
16 | CC(NC(C)(C)C)C(O)c1ccc(Cl)c(C(F)(F)F)c1 (stereo not given) | 1.86% | 0.38% | 1.11%
17 | O=C(CNC1CCCCC1)c1ccc(O)c(O)c1 | 75.2% | 87.1% | 77.4%
18 | COC(=O)/C=C/C(=O)N[C@@H]1CC[C@@]2(O)[C@H]3Cc4ccc(O)c5c4[C@@]2(CCN3CC2CC2)[C@H]1O5 | 4.79% | 5.03% | 6.57%
19 | Cc1cc(-c2ncc[nH]2)ccc1-c1ccc(C(=O)N2CCc3cc4c(cc32)C2(CCN(C)CC2)CO4)cc1 | -2.79% | 1.74% | -0.2%
20 | O=C(/C=C/c1ccc(Cl)c(Cl)c1)N1CCC(CN2CCC(c3c(-c4ccc(F)cc4)[nH]c4ccccc34)CC2)CC1 | 0.15% | -1.9% | -4.69%
21 | S=C(NCCc1ccc(Cl)cc1)NC1CCC(CN2CCC(c3c[nH]c4ccccc34)CC2)CC1 (stereo not given) | 2.11% and -0.48% | 0.01% and 3.61% | -2.05% and -1.85%
22 | COC(=O)c1ccc(CC(C)NCC(O)c2cccc(C(F)(F)F)c2)c(Cl)c1 (stereo not given) | 2.55% | 2.18% | 3.39%
23 | COc1ccc(C[C@@H](C)NC[C@H](O)c2cccc(Cl)c2)cc1F | 0.83% and 1.3% | 3.32% and 5.02% | 0.88% and 0.58%
24 | COc1ccc(C[C@H]2NC[C@H](O)[C@H]2OC(C)=O)cc1 | 105% | 103% | 92.1%

Row | SMILES | inhibition [1] | inhibition [2] | inhibition [3]
25 | OC1(c2ccc(Cl)c(C(F)(F)F)c2)CCN(CCOC2c3ccccc3CSc3ccc(Cl)cc32)CC1 (stereo not given) | 2.52% | 1.04% | 2.27%
26 | COCCNCc1cccc(-c2ccc(CN(C(=O)Nc3ccccc3)C3CCN(Cc4ccccc4)CC3)cc2)c1 | 2.81% | 0.8% | 2.73%
27 | CC(C)NC(=O)Cn1cc(C2CCN(CC3CCN(C(=O)/C=C/c4ccc(Cl)c(Cl)c4)CC3)CC2)c2ccccc21 | 1.44% | 0.25% | 1.41%
28 | CNCCN(C)C(=O)Oc1c(Cl)c(C)nc(C)c1-c1ccc(Oc2ccc(OC(F)(F)F)cc2)cc1 | 4.11% | 4.04% | 4.28%
29 | COc1ccc(O)c(CN2CCN(c3cc(C)ccc3C)CC2)c1 | 2.93% | 3% | 2.89%
30 | CCCN(CCC)CCOC(=O)C(OCC)(c1ccccc1)c1ccccc1 | 1.8% | 0.63% | -0.33%
31 | CC[C@H]1CN2CC[C@H]1C[C@H]2[C@H](O)c1cc(/C=C/c2ccc(F)cc2)nc2ccc(OC)cc12 | 4.05% | 1.87% | 2.03%
32 | CC[C@H]1CN2CC[C@H]1C[C@H]2[C@@H](O)c1cc(OCCCN(C)C)nc2ccc(OC)cc12 | -1.68% | -1.68% | -0.74%
33 | CNC(=O)c1ccc2[nH]cc(C3CCN(CC4CCC(NC(=O)/C=C/c5ccc(Cl)c(Cl)c5)CC4)CC3)c2c1 (stereo not given) | 9.29% | 7.99% | 4.82%
34 | CC[C@H]1CN2CC[C@@H]1C[C@H]2[C@H](O)c1cc(N2CCC(CO)CC2)nc2ccc(OC)cc12 | 1.5% | 1.17% | 2.66%
35 | Cc1cc(O)cc2c(C3CCN(CC4CCC(NC(=O)/C=C/c5ccccc5Cl)CC4)CC3)c[nH]c12 (stereo not given) | 4.47% | 4.35% | 3.52%
36 | COc1cccc(CN2CCC(CCOC(c3ccccc3)c3ccc(Cl)cc3)CC2)c1O (stereo not given) | 26.2% | 26.5% | 12.5%
37 | O=C(/C=C/C=C/c1ccccc1)NC1CCC(CN2CCC(c3c[nH]c4ccccc34)CC2)CC1 (stereo not given) | 2.53% | 0.67% | 2.81%
38 | Cc1cc(C)c(CC(C)NCC(O)c2cccc(C(F)(F)F)c2)c(C)c1 (stereo not given) | 2.03% | -0.06% | -1.18%
39 | CN(C)CCC(=O)c1ccccc1 | 3.21% | 4.48% | 1.99%
40 | c1ccc(C(OCCC2CCN(Cc3cccc4cccnc34)CC2)c2ccccc2)cc1 | 9.36% | 8.53% | 5.64%
41 | O=C(Nc1ccc(Oc2ccccc2)cc1)N1CCC(CN2CCC(c3c[nH]c4ccccc34)CC2)CC1 | 1.64% | 2.58% | -1.12%
42 | CCCCCc1cc(O)c2c(c1)OC(C)(C)CC2C1=CCN(Cc2ccccc2)CC1 (stereo not given) | 2.07% | 2.23% | 2.74%
43 | N[C@@H](CCN1CCC(c2cccc(O)c2)CC1)Cc1ccc(F)c(F)c1 | 3.74% | 2.04% | 0.73%
44 | CC[C@H]1CN2CC[C@H]1C[C@H]2[C@H](O)c1ccnc2ccc(C#N)cc12 | 0.59% | 1.86% | 2.19%
45 | COC(=O)c1ccc(CC(C)NCC(O)c2cccc(C(F)(F)F)c2)cc1C (stereo not given) | 0.54% | 1.8% | 0.87%
46 | O=C(C=Cc1ccc(F)c(Br)c1)N1CCC(CN2CCC(c3c[nH]c4ccccc34)CC2)CC1 | 17.6% | 15.9% | 13.1%
47 | O=C(/C=C/c1ccc(Cl)c(Cl)c1)NC1CCC(N2CCC(c3c[nH]c4ccc(O)cc34)CC2)CC1 (stereo not given) | 1.81% | 1.52% | 2.5%
48 | COc1cc(C=CC(=O)N2CCC(CN3CCC(c4c[nH]c5ccccc45)CC3)CC2)ccc1O | 8.46% | 6.19% | 6.97%

Row | SMILES | inhibition [1] | inhibition [2] | inhibition [3]
49 | Cc1[nH]c2ccc(NS(C)(=O)=O)cc2c1C1CCN(CC2CCN(C(=O)/C=C/c3ccc(Cl)c(Cl)c3)CC2)CC1 | -0.42% | 1.08% | -0.21%
50 | CCN1CCC2(c3cccc(OC)c3)Cc3nc4ccccc4c(-c4ccccc4)c3CC2C1 (stereo not given) | 3.21% | 1.3% | 2.12%
51 | O=C(NC1CCC(CN2CCC(c3c[nH]c4ccccc34)CC2)CC1)c1cc2ccccc2s1 (stereo not given) | -1.97% and 2.46% | 0.46% and 1.62% | -5.56% and 1.62%
52 | O=C(Nc1ccc(Oc2ccccc2)cc1)NC1CCC(CN2CCC(c3c[nH]c4ccccc34)CC2)CC1 (stereo not given) | 1.21% | 0.51% | -0.05%
53 | COC(=O)c1ccc(CC(C)NCC(O)c2ccc3ccc4ccccc4c3c2)cc1 (stereo not given) | 3.1% | 1.22% | 3.14%
54 | COc1ccc(CN2CCN(CCOC(c3ccccc3)c3ccc(Cl)cc3)CC2)c(O)c1 (stereo not given) | 9.85% | 10.7% | 6.46%
55 | CC(C)CNCc1ccc(-c2cccc(CN(C(=O)NC3CCCCC3)C3CCN(Cc4ccccc4)CC3)c2)cc1 | 0.87% | -0.07% | 3.1%
56 | CC(Cc1ccc(Oc2ccc(Cl)cc2)cc1)NCC(O)c1cccc(Cl)c1 (stereo not given) | -2.67% | -2.38% | -1.74%
57 | CC[C@H]1CN2CC[C@@H]1C[C@H]2[C@H](O)c1cc(N2CCC(O)CC2)nc2ccc(OC)cc12 | -1.16% | -0.97% | -0.9%
58 | Oc1ccccc1CN1CCC(CCOC(c2ccccc2)c2ccc(Cl)cc2)CC1 (stereo not given) | 38.2% | 23.5% | 13.9%
59 | O=C(/C=C/c1ccc(C(F)(F)F)cc1)NC1CCC(CN2CCC(c3c[nH]c4ccccc34)CC2)CC1 (stereo not given) | 5.55% and -0.04% | 5.47% and -0.38% | 0.63% and -2.05%
60 | CCCc1cc(O)c2c3c(c(=O)oc2c1)CN(C)CC3 | 0.29% | 0.97% | 1.39%
61 | CC(C)(C)c1ccc(Cn2nc(C(=O)N3CCN(C(=O)C4CCCO4)CC3)c3ccccc32)cc1 (stereo not given) | 0.73% | 0.1% | -3.52%
62 | CN(C)c1cccc(NC(=O)N[C@H]2N=C(c3ccccc3)c3ccccc3N(CC(=O)N3CCCC3)C2=O)c1 | 2.85% | 2.62% | 2.53%
63 | CCCCCCCc1cc(O)c2c(c1)OC(C)(C)c1ccncc1-2 | 1.49% | 2.54% | 1.72%
64 | CCCCCc1cc(O)c2c(c1)OC(C)(C)CC2C1=CCN(Cc2cccnc2)CC1 (stereo not given) | -0.46% | 1.05% | 0.25%
65 | CC(Cc1ccc(OCc2ccc(CCN(C)C)cc2)cc1)NCCc1cccc(Cl)c1 (stereo not given) | 1.8% | 0.77% | -2.69%
66 | COCCNCc1cccc(-c2ccc(CN(C(=O)NC3CCCCC3)C3CCN(Cc4ccccc4)CC3)cc2)c1 | 7.28% | 3.57% | 2.09%
67 | O=C(/C=C/c1cccs1)NC1CCC(CN2CCC(c3c[nH]c4ccccc34)CC2)CC1 (stereo not given) | 4.14% | 5.22% | 2.51%
68 | COc1ccc(N(c2nc(-c3cc(Cl)ccc3Cl)cs2)C2CCNCC2)cc1 | 0.66% | -0.12% | 1.62%
69 | CCC1(C)CC(CCNCc2ccccc2O)(c2ccc(C)cc2)CCO1 (stereo not given) | -0.22% | -2.9% | -0.15%
70 | NC(=O)CN1CC=C(c2c[nH]c3ccc(Br)cc23)CC1 | -1.87% | 0.93% | 0.77%
